Results as given in PubChem BioAssay (NCI).
Compounds without any hit were thinned out: in the full panel of roughly 83,000, 20% have a hit.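 Values shown are percent growth following 48 h exposure of cells in 96-well plates to a single concentration of compound; below 10 was considered active.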 Values without a mark were called inactive. Activity calls are given as the source filed them.

How the values were obtained:
Experiment in all cases: NCI-60 one-dose screen, 48 h (100 = growth as untreated, 0 = no growth, -100 = all killed)
Conditions in all cases: 10 µM unless noted
[1] = tested on: SR leukemia
[2] = tested on: RPMI-8226 leukemia
[3] = tested on: OVCAR-4 ovarian
[4] = tested on: SK-OV-3 ovarian
[5] = tested on: IGROV1 ovarian
[6] = tested on: OVCAR-3 ovarian
[7] = tested on: HS 578T breast
[8] = tested on: NCI/ADR-RES ovarian
[9] = tested on: T-47D breast
[10] = tested on: BT-549 breast
[11] = tested on: MDA-MB-435 melanoma
[12] = tested on: SW-620 colon
[13] = tested on: MCF7 breast
[14] = tested on: HCT-116 colon
[15] = tested on: HCC-2998 colon
[16] = tested on: KM12 colon
[17] = tested on: OVCAR-5 ovarian
[18] = tested on: OVCAR-8 ovarian

SMILES | growth [1] | growth [2] | growth [3] | growth [4] | growth [5] | growth [6] | growth [7] | growth [8] | growth [9] | growth [10] | growth [11] | growth [12] | growth [13] | growth [14] | growth [15] | growth [16] | growth [17] | growth [18]
COc1cc(/C=C/C(=O)c2cccc(-n3cc(-c4ccccc4)[nH]c3=O)c2)ccc1O | 15.3% | -9.6% (active) | 49.1% | 92.2% | 2.96% (active) | 6.11% (active) | 71.3% | 23.2% | 62.9% | 43.9% | 58.5% | 4.95% (active) | 16.5% | 13.5% | 78.9% | 15% |  | 
CC(=O)c1ccc(NCC(=O)Nc2ccccn2)cc1 | 108% | 113% | 98.9% | 97% | 94.8% | 117% | 106% | 105% | 94.6% | 104% | 104% | 102% | 86.9% | 101% | 110% | 99% | 109% | 
CCCCCS(=O)(=O)Nc1ccc(C(=O)O)cc1 | 95.7% |  | 103% | 99.2% | 101% | 110% | 110% | 102% | 89.2% | 107% | 106% | 106% | 97% | 102% | 114% | 103% | 111% | 106%
Cc1ccc2[nH]c(=O)c3c(c2c1)OC(N)=C(C#N)C31c2cc(Br)ccc2-c2ccc(Br)cc21 | 72.2% | 3.77% (active) | 21% | 91.8% | 40.1% | 58.9% | 70.8% | 82.3% | 39.4% | 82.5% | 59.7% | 40% | 34% |  | 70.5% | 52.4% | 61.1% | 
CC(CN1CCCCC1)C(=O)c1ccccc1 (configuration not stated) | 97.3% | 78% | 114% | 106% | 109% | 109% | 103% | 108% | 99.2% | 116% | 104% | 104% | 91% |  | 119% | 105% | 101% | 
N#Cc1c(N)nc2c(C#N)c(NC(=O)c3ccccc3)nn2c1-c1ccccc1 |  | 44.1% | 88.8% | 96.8% | 59.1% | 89.5% | 94.7% | 85.5% | 68.2% | 97.6% | 96.7% | 103% | 75.8% | 92.7% | 103% | 95.7% | 105% | 77%
Cc1cc(C)c2c(-c3nnc(N)s3)cc(=O)oc2c1 | 105% | 72.3% | 100% | 108% | 101% | 105% | 92.4% |  | 99.6% | 98.8% | 94.3% | 98.2% | 92.2% | 102% |  | 98.8% | 103% | 
Cc1ccc(N(C(=O)CCc2c[nH]c3ccccc23)[C@H](C(=O)Nc2ccc(Cl)cc2)c2cccc([N+](=O)[O-])c2)cc1 | 72.9% |  | 99.1% | 90.8% | 78.7% | 96.9% | 82.3% | 70.1% | 72.5% | 69.7% | 81.3% | 69.1% | 90.1% | 79.8% | 87.8% | 60.6% |  | 87.8%
COc1ccc(Nc2nnc(SCc3ccccc3F)s2)cc1 |  | 71.6% | 99.4% | 90.9% | 8.8% (active) | 111% | 98% | 99.1% | 85.8% | 118% | 99% | 109% | 90.6% | 103% | 106% | 94.6% | 92.8% | 100%
